Our source for the binding signal values is publication PMC9911399, “Two distinct binding modes provide the RNA-binding protein RbFox with extraordinary sequence specificity”.

T1: RBFOX1 RRM (Homo sapiens, UniProt Q9NWB1 109-208)
T1 sequence: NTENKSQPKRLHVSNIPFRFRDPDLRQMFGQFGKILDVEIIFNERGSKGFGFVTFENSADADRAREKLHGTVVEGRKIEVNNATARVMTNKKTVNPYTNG

B1: GUGAUCC (DNA:RNA)
RNA: GGGAGACCGGAAUUCAGAUUGUCCGUGAUCCUUAAAUCCCGUCGUAGCCACCA
DNA 1: CAATCTGAATTCCGGTCTCCC
DNA 2: TGGTGGCTACGACGGGATT
B2: AGGGUCU (DNA:RNA)
RNA: B1 RNA with G25A, U26G, A28G, C31U
DNA 1: CAATCTGAATTCCGGTCTCCC
DNA 2: TGGTGGCTACGACGGGATT
B3: GUCCGCU (DNA:RNA)
RNA: B1 RNA with G27C, A28C, U29G, C31U
DNA 1: CAATCTGAATTCCGGTCTCCC
DNA 2: TGGTGGCTACGACGGGATT
B4: CGCUUGC (DNA:RNA)
RNA: B1 RNA with G25C, U26G, G27C, A28U, C30G
DNA 1: CAATCTGAATTCCGGTCTCCC
DNA 2: TGGTGGCTACGACGGGATT
B5: GCUUAAA (DNA:RNA)
RNA: B1 RNA with U26C, G27U, A28U, U29A, C30A, C31A
DNA 1: CAATCTGAATTCCGGTCTCCC
DNA 2: TGGTGGCTACGACGGGATT
B6: GCUUGCA (DNA:RNA)
RNA: B1 RNA with U26C, G27U, A28U, U29G, C31A
DNA 1: CAATCTGAATTCCGGTCTCCC
DNA 2: TGGTGGCTACGACGGGATT
B7: GCUUUGC (DNA:RNA)
RNA: B1 RNA with U26C, G27U, A28U, C30G
DNA 1: CAATCTGAATTCCGGTCTCCC
DNA 2: TGGTGGCTACGACGGGATT
B8: CCGCUUG (DNA:RNA)
RNA: B1 RNA with G25C, U26C, A28C, C30U, C31G
DNA 1: CAATCTGAATTCCGGTCTCCC
DNA 2: TGGTGGCTACGACGGGATT
B9: CGUUGCA (DNA:RNA)
RNA: B1 RNA with G25C, U26G, G27U, A28U, U29G, C31A
DNA 1: CAATCTGAATTCCGGTCTCCC
DNA 2: TGGTGGCTACGACGGGATT
B10: GCUUGCG (DNA:RNA)
RNA: B1 RNA with U26C, G27U, A28U, U29G, C31G
DNA 1: CAATCTGAATTCCGGTCTCCC
DNA 2: TGGTGGCTACGACGGGATT
B11: GCUUGCU (DNA:RNA)
RNA: B1 RNA with U26C, G27U, A28U, U29G, C31U
DNA 1: CAATCTGAATTCCGGTCTCCC
DNA 2: TGGTGGCTACGACGGGATT
B12: UAAGGUC (DNA:RNA)
RNA: B1 RNA with G25U, U26A, G27A, A28G, U29G, C30U
DNA 1: CAATCTGAATTCCGGTCTCCC
DNA 2: TGGTGGCTACGACGGGATT
B13: UACUCGA (DNA:RNA)
RNA: GGGAGACCGGAAUUCAGAUUGUCCUACUCGAUUAAAUCCCGUCGUAGCCACCA
DNA 1: CAATCTGAATTCCGGTCTCCC
DNA 2: TGGTGGCTACGACGGGATT
B14: AUACUGG (DNA:RNA)
RNA: B1 RNA with G25A, G27A, A28C, C30G, C31G
DNA 1: CAATCTGAATTCCGGTCTCCC
DNA 2: TGGTGGCTACGACGGGATT
B15: GUUACCU (DNA:RNA)
RNA: B1 RNA with G27U, U29C, C31U
DNA 1: CAATCTGAATTCCGGTCTCCC
DNA 2: TGGTGGCTACGACGGGATT
B16: CCCUACU (DNA:RNA)
RNA: B13 RNA with U25C, A26C, C29A, G30C, A31U
DNA 1: CAATCTGAATTCCGGTCTCCC
DNA 2: TGGTGGCTACGACGGGATT
B17: CUGGUCC (DNA:RNA)
RNA: B1 RNA with G25C, A28G
DNA 1: CAATCTGAATTCCGGTCTCCC
DNA 2: TGGTGGCTACGACGGGATT
B18: UGGGACC (DNA:RNA)
RNA: B1 RNA with G25U, U26G, A28G, U29A
DNA 1: CAATCTGAATTCCGGTCTCCC
DNA 2: TGGTGGCTACGACGGGATT
B19: UGGGUCA (DNA:RNA)
RNA: B1 RNA with G25U, U26G, A28G, C31A
DNA 1: CAATCTGAATTCCGGTCTCCC
DNA 2: TGGTGGCTACGACGGGATT
B20: UGGGUCG (DNA:RNA)
RNA: B1 RNA with G25U, U26G, A28G, C31G
DNA 1: CAATCTGAATTCCGGTCTCCC
DNA 2: TGGTGGCTACGACGGGATT
B21: UGGGUCC (DNA:RNA)
RNA: B1 RNA with G25U, U26G, A28G
DNA 1: CAATCTGAATTCCGGTCTCCC
DNA 2: TGGTGGCTACGACGGGATT
B22: UGGUCCG (DNA:RNA)
RNA: B13 RNA with A26G, C27G, G30C, A31G
DNA 1: CAATCTGAATTCCGGTCTCCC
DNA 2: TGGTGGCTACGACGGGATT

Changes are numbered by the printed parent chain; changes in the protein carry UniProt numbers. The full ranking holds about 16,000 sequences; the median of “ka relative to ugcaugu” is about 0.0091, and the highest 2% start at about 0.032. This excerpt belongs to a sample that is enriched for the highest values.

The target of this test is T1, RBFOX1 RRM. Kind of test: EMSA; HiTS-Eq, 1 nM pool, 10 min; buffer printed only for the single-RNA assays: 10 mM Tris pH 7.5, 150 mM NaCl, 3.4 mM EDTA, 0.001% NP-40, 30 C. The conditions noted are these: tags: His6 N-terminal (pET28a); label: 5' 32P. In short, it runs like this:
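Relative association constants, normalised to the cognate motif, were derived by comparing read counts of each RNA species with those of the control reaction. The RNA sequenced was the free fraction, separated by 8% native PAGE after a 10 min equilibration in 50 µL of 1 nM 5′-radiolabelled RNA (7 randomized nucleotides) with increasing concentrations of purified wild-type or mutant RbFox RRM.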
Regarding B1, the binding signal was 0.0187 KA relative to UGCAUGU.

Regarding B2, the binding signal is 0.0254 KA relative to UGCAUGU.

Regarding B3, the binding signal is 0.0113 KA relative to UGCAUGU.

Regarding B4, the binding signal is 0.032 KA relative to UGCAUGU.

Regarding B5, the binding signal is 0.00504 KA relative to UGCAUGU.

For B6, the binding signal was 0.0329 KA relative to UGCAUGU.

Regarding B7, the binding signal is 0.0232 KA relative to UGCAUGU.

As for B8, the binding signal was 0.0253 KA relative to UGCAUGU.

For the molecule B9, the binding signal is 0.0228 KA relative to UGCAUGU.

On to B10, for which the binding signal is 0.0193 KA relative to UGCAUGU.

With B11, the binding signal was 0.0354 KA relative to UGCAUGU.

With B12, the binding signal is 0.0168 KA relative to UGCAUGU.

On to B13, for which the binding signal is 0.0112 KA relative to UGCAUGU.

As to B14, the binding signal was 0.00795 KA relative to UGCAUGU.

Take B15: the binding signal was 0.00787 KA relative to UGCAUGU.

For the molecule B16, the binding signal was 0.00609 KA relative to UGCAUGU.

As to B17, the binding signal was 0.0227 KA relative to UGCAUGU.

With B18, the binding signal was 0.0142 KA relative to UGCAUGU.

As to B19, the binding signal is 0.0232 KA relative to UGCAUGU.

With B20, the binding signal was 0.0407 KA relative to UGCAUGU.

As for B21, the binding signal is 0.0332 KA relative to UGCAUGU.

With B22, the binding signal is 0.017 KA relative to UGCAUGU.
